Many of the other results were omitted from the sample, so hits are more common in it than they were.
KDM5B inhibitor = Primary screen for KDM5B Histone Demethylases FDH-coupled qHTS; KDM5B demethylase, FDH-coupled NADH fluorescence (FDH is formaldehyde dehydrogenase); Lysine-specific demethylase 5B (Homo sapiens), Q9UGL1; 220,000 compounds, 2.6% hits; Potency, µM (top dose mostly 57.7 µM), usual class: inhibitors; active = well fitted inhibition curve with a large enough effect; also: nearly all actives have a fitted effect of over 70% in size
Target sequence (Q9UGL1 whole entry, looked up): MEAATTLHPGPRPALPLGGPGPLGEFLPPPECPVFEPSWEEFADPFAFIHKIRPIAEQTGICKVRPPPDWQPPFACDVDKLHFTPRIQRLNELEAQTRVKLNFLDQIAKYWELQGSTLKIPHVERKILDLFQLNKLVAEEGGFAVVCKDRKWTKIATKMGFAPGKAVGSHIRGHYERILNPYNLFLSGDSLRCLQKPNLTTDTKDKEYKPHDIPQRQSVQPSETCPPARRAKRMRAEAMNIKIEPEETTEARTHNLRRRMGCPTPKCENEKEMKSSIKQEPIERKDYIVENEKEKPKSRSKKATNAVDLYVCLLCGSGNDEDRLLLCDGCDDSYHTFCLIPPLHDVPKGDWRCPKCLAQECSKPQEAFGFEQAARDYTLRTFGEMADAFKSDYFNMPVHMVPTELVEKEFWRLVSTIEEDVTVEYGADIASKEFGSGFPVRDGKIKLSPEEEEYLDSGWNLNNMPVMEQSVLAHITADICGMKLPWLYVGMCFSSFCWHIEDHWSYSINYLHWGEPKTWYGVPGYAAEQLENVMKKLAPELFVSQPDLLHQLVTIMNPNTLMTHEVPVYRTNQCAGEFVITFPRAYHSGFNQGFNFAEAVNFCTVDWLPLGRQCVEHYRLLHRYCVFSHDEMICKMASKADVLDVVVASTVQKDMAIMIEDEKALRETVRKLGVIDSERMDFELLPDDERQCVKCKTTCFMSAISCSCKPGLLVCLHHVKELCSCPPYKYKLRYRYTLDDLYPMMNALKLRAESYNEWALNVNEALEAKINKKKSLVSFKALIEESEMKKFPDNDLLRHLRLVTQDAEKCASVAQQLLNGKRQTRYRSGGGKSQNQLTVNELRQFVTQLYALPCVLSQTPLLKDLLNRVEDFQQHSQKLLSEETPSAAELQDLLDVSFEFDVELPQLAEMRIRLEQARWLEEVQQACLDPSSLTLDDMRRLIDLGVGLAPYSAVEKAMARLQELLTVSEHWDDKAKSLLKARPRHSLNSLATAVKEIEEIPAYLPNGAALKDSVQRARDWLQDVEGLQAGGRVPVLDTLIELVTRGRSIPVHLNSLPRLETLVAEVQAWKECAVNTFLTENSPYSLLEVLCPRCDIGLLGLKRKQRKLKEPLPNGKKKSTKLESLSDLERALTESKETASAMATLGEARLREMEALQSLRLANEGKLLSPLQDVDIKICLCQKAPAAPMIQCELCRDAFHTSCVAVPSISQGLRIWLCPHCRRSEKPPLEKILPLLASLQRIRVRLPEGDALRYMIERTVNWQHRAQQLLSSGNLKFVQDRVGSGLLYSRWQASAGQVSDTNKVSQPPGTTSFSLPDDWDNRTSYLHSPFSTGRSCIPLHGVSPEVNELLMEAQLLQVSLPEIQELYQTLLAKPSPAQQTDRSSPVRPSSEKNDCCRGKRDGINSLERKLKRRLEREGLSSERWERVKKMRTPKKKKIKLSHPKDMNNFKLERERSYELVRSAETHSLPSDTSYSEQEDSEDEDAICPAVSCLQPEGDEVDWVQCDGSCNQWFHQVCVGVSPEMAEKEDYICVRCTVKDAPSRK
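Inhibition is measured as reduced NADH fluorescence generation from FDH coupling to formaldehyde release. Truncated KDM5BΔAP at 200 nM final acts on H3K4me3 peptide (12.5 µM in substrate mix) in pH 7.5 HEPES buffer with Tween-20, 30 min, room temperature.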
A number is an active result; . = inactive.

SMILES	KDM5B inhibitor
CC(N(C)C(=O)CCc1ccco1)C(C)(C)C (configuration not stated)	.
COc1cc(Nc2ccc3nnc(-c4ccccn4)n3n2)cc(OC)c1OC	.
CC(C)(C)c1ccc(-c2noc(-c3ncn4c3COC(c3ccc(F)cc3)C4)n2)cc1 (configuration not stated)	.
COc1ccc(NC(=O)N[C@H]2CO[C@H]3[C@@H]2OC[C@@H]3n2nnnc2Oc2ccc(-n3cncn3)cc2)cc1	.
CNC(=O)[C@@H]1CN(C(=O)c2cc3cc(OC)ccc3[nH]2)C[C@H]1CO	22µM
Nc1c(C(=O)Nc2c(Cl)cccc2Cl)sc2nc(-c3ccncc3)ccc12	.
CC(C)(Oc1nn(CCOc2ccccc2)c2ccccc12)C(=O)NCc1ccncc1	.
COc1cccc(CN2CCCCCCNC(=O)CC2c2ccccc2)c1 (configuration not stated)	.
COc1ccc(OC)c(CN2CCCn3nc(C)c(-c4cnccc4C)c32)c1	32µM
Cc1ccc(NC(=O)Cn2ccn3nc(-c4ccccc4)c(CO)c3c2=O)cc1	.
CCN1CCN(C2(C(=O)N3CCC(COC)C3)Cc3ccccc3C2)CC1 (configuration not stated)	.
O=c1[nH]c(Nc2ccccc2)nc2nccc(-c3ccco3)c12	.
COCCN1CCNc2nc(CNCc3cccc(Cl)c3)n(Cc3ccccc3)c2C1=O	.
CCCOc1nccnc1NC1CCN(S(=O)(=O)CC)CC1	28.2µM
CCN(CC(=O)NCc1ccc(F)cc1)C(=O)c1ccc2c(c1)nnn2CC	.
c1cnc(N2CCOCC2)c(OC2CCNC2)n1 (configuration not stated)	.
CCc1noc(-c2cccn3c(CNC(=O)COc4ccccc4)nnc23)n1	31.6µM
Cc1ncc2n1C(=O)N(C1CCN(Cc3ccncc3)CC1)C2	40µM
CCc1ccc(C(=O)OCC(=O)NC(=O)NC(C)C)cc1	.
CC(OC(=O)c1ccc2c(c1)NC(=O)CS2)C(=O)c1c[nH]c2ccccc12 (configuration not stated)	.
Cc1ccc(S(=O)(=O)N2CCCC(CCC(=O)N3CCOCC3)C2)cc1 (configuration not stated)	.
O=C(NC1COC1)c1ccc2c(c1)C1(CCN(CC3CC3)C1)CN2Cc1ccccc1 (configuration not stated)	35µM
O=C(CSc1ccc(Cl)cc1)NNC(=O)C1CCCc2ccccc21 (configuration not stated)	.
Cc1ccc(-c2ccc(=O)n(CC(=O)Nc3ccc(F)c(Cl)c3)n2)cc1C	.
Cc1noc(C)c1Cc1ccc(C(=O)NC2CCc3nnc(C)n3CC2)o1 (configuration not stated)	.
SMILES	KDM5B inhibitor
CC(=O)N1CCN(S(=O)(=O)c2cccc3cc(C)cnc23)CC1	.
CC(C)NC(=O)Nc1c(NC2CCCC2)c2ccccc2oc1=O	.
CCc1nnc(NC(=O)c2cc(-c3ccccc3OC)on2)s1	.
Cc1cccc(NC(=O)C2CCCN(C(=O)Nc3ccc(F)cc3)C2)c1 (configuration not stated)	.
Cc1ccc(CNc2ccc(-c3nc(-c4cccnc4)no3)cc2[N+](=O)[O-])cc1	.
CCCCCCCCOc1ccc(/C=C(/C#N)c2ccccn2)cc1	.
O=C(c1cccnc1OC1CCN(S(=O)(=O)c2cccc(F)c2)C1)N1CCOCC1 (configuration not stated)	.
Cc1ccc(Oc2ccc(NC(=O)C3CCCCC3)cc2)cc1	.
COC[C@@H]1CN(C(=O)c2cc(Cl)ccc2OC)C[C@H]1C(N)=O	.
O=C(c1nc(-c2cc(Cl)cc(Cl)c2)c2ccccn12)N1CCCC1	28.2µM
Cc1cc(=O)[nH]c(NCCNC(=O)[C@H]2CCC[C@@H](O)C2)n1	.
OC1CCN(c2cc(N3CCOC(c4ccc(F)cc4)C3)ncn2)CC1 (configuration not stated)	.
CC/C=C(/C)C(=O)NCc1ccco1	.
Cc1noc(-c2cccc(F)c2)c1C(=O)NCCCCc1ccccc1	.
COc1ccc(C2=NOC3(CCN(C(=O)c4ccc(C)cc4)C3)C2)cc1 (configuration not stated)	.
O=C(Cc1c(F)cccc1Cl)N1C[C@@H](CO)[C@H](c2ccccn2)C1	.
Cc1nc(CCNC(=O)c2ccccn2)cs1	.
CC1(C)NC(=O)N(CCC(=O)Nc2cccc3cccnc23)C1=O	.
COCCOc1cc(-c2noc([C@@H]3CCCN3C3CCN(C(C)=O)CC3)n2)ccn1	.
O=C(c1nc(-c2ccc(F)cc2)c2cnccn12)N1CCCC1	32µM
Cc1nn(C)cc1CN(C)C(=O)Cn1nc(C(F)(F)F)c(Cl)c1C	.
Cc1nccn1CCN(C)c1ccc(-c2nc(COc3ccccc3)no2)cn1	22µM
C#CCNC(=O)c1nc(-c2ccccc2OC)c2ccccn12	100µM
Cc1nn(Cc2cccc(Cl)c2)c(C)c1NS(=O)(=O)c1c(C)nn(C(F)F)c1C	.
